Screening data as filed in PubChem BioAssay.
Sampled rows, rich in hits. Any-hit rate of the full collection: about 3.6%.
Mtb bLac sens: beta-lactam sensitization of Mtb H37Rv; M. tuberculosis H37Rv growth with meropenem, percent inhibition; inhibition, % at 25 µM; 0.27% of 330,000 active; AID 434955; call rule not given here;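 note: growth measured after seven days incubation then overnight dye step; 0% = bacteria only wells and 100% = bacteria with antibiotic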
FBA Mtb inh: inhibitors of M. tuberculosis fructose-bisphosphate aldolase | P9WQA3 | purified M. tuberculosis FBA, fluorescence read-out | inhibition, % at 1 µM | 2.3% of 360,000 active | AID 588726; in the data active = inhibition above about 27%;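 note: 0% = vehicle and 100% = reference inhibitor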
Target sequence (P9WQA3 whole entry, looked up): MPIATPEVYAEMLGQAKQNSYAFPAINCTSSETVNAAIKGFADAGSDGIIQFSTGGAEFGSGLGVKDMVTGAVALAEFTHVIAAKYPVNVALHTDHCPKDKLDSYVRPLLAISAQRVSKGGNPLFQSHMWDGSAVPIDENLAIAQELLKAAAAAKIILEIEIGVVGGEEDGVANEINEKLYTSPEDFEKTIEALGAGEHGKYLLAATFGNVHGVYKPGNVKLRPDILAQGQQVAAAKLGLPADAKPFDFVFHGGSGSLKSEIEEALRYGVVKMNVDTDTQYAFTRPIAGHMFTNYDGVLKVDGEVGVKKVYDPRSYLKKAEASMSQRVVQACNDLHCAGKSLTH
VHR inh abs: DUSP3 (human) phosphatase inhibition; P51452; recombinant VHR phosphatase, pNPP absorbance; inhibition, % at 13.3 µM; 0.52% of 290,000 active; AID 1654; in the data active = inhibition above about 50%
Target sequence (P51452 whole entry, looked up): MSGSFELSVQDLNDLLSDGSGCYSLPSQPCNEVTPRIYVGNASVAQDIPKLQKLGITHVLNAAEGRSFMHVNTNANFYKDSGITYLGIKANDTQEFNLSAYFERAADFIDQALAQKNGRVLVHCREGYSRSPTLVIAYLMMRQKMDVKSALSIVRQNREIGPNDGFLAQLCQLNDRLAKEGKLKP
Mtb hypoxia inh: inhibitors of hypoxia-regulated fluorescent reporter in Mycobacterium tuberculosis | 0.1% of 300,000 active | AID 1159583 | fluorescence inhibition, % (test concentration not listed) | M. tuberculosis hypoxia-regulated fluorescent reporter, fluorescence; in the data active = fluorescence inhibition mostly above about 23%, no sharp cut-off; inactive = mostly below about 17%
GDH-TPI inh: counter-screen for M. tuberculosis FBA inhibitors: GDH-TPI coupled enzymes. inhibition, % at 4.8 µM. 1.2% of 360,000 active. AID 588335. GDH-TPI coupled enzyme counterscreen, NADH absorbance; in the data active = inhibition above about 30%;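 note: 0% = DMSO wells and 100% = wells lacking the enzyme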
Starred values were filed as active, the others as inactive; ? = inconclusive; . = no result given; + = active, no number.

SMILES	Mtb bLac sens	FBA Mtb inh	VHR inh abs	Mtb hypoxia inh	GDH-TPI inh
O=C(c1coc(=O)c(Br)c1)N1CCCc2ccccc21	8	141*	29	-3	22
Cc1ccc(C(=O)N/N=C/C=C/c2ccccc2)cc1	95	1	40	.	31*
CSc1cccc(CN2CCC(CCC(=O)NC3CC3)CC2)c1	-6	-1	51*	-3	13
Cc1ccc2c(CN3CCN(CCO)CC3)cc(=O)oc2c1C	-5	-1	10	2	2
O=C(CN1CCOCC1)Nc1ncc(Cc2ccccc2Cl)s1	-5	-1	10	17	4
COc1ccc(-c2ccc(SCC(=O)NC3CCCC3)nn2)cc1OC	?	3	4	-9	11
Cc1c(OCC(=O)N2C[C@H]3C[C@@H](C2)c2cccc(=O)n2C3)ccc2c3c(c(=O)oc12)CCC3	-4	9	-3	.	21
Cc1ccccc1CN1C2c3ccccc3CC2OCCS1(=O)=O (configuration not stated)	.	.	.	12	.
O=C(N/N=C/c1cccnc1)c1cc2c(ccc3ccccc32)o1	5	7	-11	.	32*
CCN(CC)c1ccc(N=Cc2c(O)n(-c3ccccc3)c(=O)[nH]c2=O)cc1	66	-5	-8	6	11
Cc1cccc(/C=N/NC(=O)Cc2cccs2)c1	-5	1	14	.	-11
O=C(CC1S/C(=N/N=C/c2cccs2)NC1=O)Nc1ccccc1F (configuration not stated)	0	4	20	.	33*
O=C(NCC(=O)N1CCN(Cc2ccccc2)CC1)c1ccc(Cl)cc1	4	2	57*	1	0
O=C1CCC(OCc2ccccc2)CCN1CCC(Sc1ccccc1)c1ccccc1 (configuration not stated)	.	.	.	12	.
CCOC(=O)C1C2COc3cc(OC)ccc3C2N2C(=O)CN(CCc3c[nH]c4ccccc34)C(=O)[C@@]12C (some centres not stated)	.	.	.	11	.
CCN(CC)S(=O)(=O)c1ccc2nc(NC(=O)c3cccs3)sc2c1	46	19	-2	.	35*
O=S1(=O)N=C(N(CCO)/N=C/C=C/c2ccccc2)c2ccccc21	-5	-3	-7	.	56*
O=C(NN=Cc1ccccc1Br)c1cccc(S(=O)(=O)N2CCOCC2)c1	.	.	.	-7	.
CC(=O)c1ccc(N2CCN(C(=O)c3ccc(Cl)c(NC4=NC5CS(=O)(=O)CC5S4)c3)CC2)cc1 (configuration not stated)	-3	1	18	-3	42*
Cc1cc(C(=O)NN=Cc2c(C)nn(-c3ccccc3)c2C)n[nH]1	.	.	.	2	.
Cc1ccc(-c2c(C(=O)NN=Cc3cccnc3)nnn2-c2nonc2N)cc1	.	.	.	1	.
COc1ccc(/C=C(/NC(=O)c2ccccc2)C(=O)NN=Cc2sccc2C)cc1	.	.	.	3	.
COc1ccc(-c2ccc3c(c2)CNCc2cnnn2-3)cc1	.	115*	.	.	.
CC(=O)N1CCN(c2ccc(NC(=O)C=Cc3ccccc3)cc2)CC1	.	.	.	4	.
Cc1ccc(C2C=C(c3ccccc3)Nc3nc(N4C(=O)CCC4=O)nn32)cc1 (configuration not stated)	.	22	9	4	9
SMILES	Mtb bLac sens	FBA Mtb inh	VHR inh abs	Mtb hypoxia inh	GDH-TPI inh
c1ccc(-c2ccc3c(c2)CNCc2cnnn2-3)cc1	.	1	.	.	.
COc1cc2cc(C(N)=O)c(N)nc2cc1OC	-1	+	28	-4	-2
O=C(COc1ccc2c3c(c(=O)oc2c1)CCC3)N1CCN(c2ccc(F)cc2)CC1	8	8	14	-2	26
Cc1ccc(CN=C(N)Nc2nc(C)cc(C)n2)cc1	5	-2	57*	13	1
CC(=NNC(=O)c1ccc2c(c1)OCO2)c1ccc2c(c1)OCO2	.	.	.	17	.
O=C(/C=C/NCc1cccnc1)C(F)(F)C(F)(F)F	2	1	24	0	8
CS(=O)(=O)Nc1ccc(C2=NN(C(=O)C3CCCCC3)C(c3cccs3)C2)cc1 (configuration not stated)	21	+	-7	-11	11
COCC=CC1=CC2=CC(=O)C(C)(OC(=O)c3cnc4ccccc4n3)C(=O)C2=CN1c1ccc(OC)cc1 (configuration not stated)	.	.	.	-1	.
CC(=O)Nc1ccc(NC(=O)c2c(-c3ccccc3Cl)noc2C)cc1	1	0	22	16	-7
COc1ccc(C)c2sc(N(CCN(C)C)C(=O)/C=C/c3cccs3)nc12	98	0	10	.	31*
COc1cc2sc3cc(NCCCN4CCOCC4)ccc3c(=O)c2cc1OC	81	34*	.	11	24
COc1ccccc1C=NNC(=O)C(=O)NN=Cc1ccccc1OC	.	3	.	8	34*
O=C(O)c1ccc(/C=N/NC(=S)NCCN2CCOCC2)cc1	-3	-5	30	.	46*
CCOC(=O)c1ccc(N=NN(C)C)cc1	1	0	21	1	36*
NC(=S)N/N=C1\CC(c2ccc3c(c2)OCCO3)Oc2ccc(F)cc21 (configuration not stated)	-11	-2	12	.	40*
Cc1ccnc(NC(=O)CCC(=O)N(CC(=O)NC2CCCCC2)Cc2ccccc2)c1	-1	5	26	7	4
Nc1nc(-c2ccccc2)c(-c2ccccc2)o1	-12	5	8	.	-3
Cn1c(=O)n(C)c2cc(/C=N/NC(=O)c3ccc(Cl)cc3)ccc21	-2	4	-1	.	51*
COCCn1c(=NC(=O)/C=C/c2cccs2)sc2cc(NC(C)=O)ccc21	3	0	8	6	31*
CN(C)c1ccc(/C=C(/NC(=O)c2ccccc2)C(=O)NCCCn2ccnc2)cc1	62	-4	-5	2	33*
CCOc1cc(/C=C2\NC(=O)NC2=O)cc([N+](=O)[O-])c1O	-3	-4	16	16	32*
CCOc1ccc(-c2c(C(=O)N/N=C/c3ccc(C)s3)nnn2-c2nonc2N)cc1	-4	-1	4	.	37*
O=C(Oc1ccc2c(=O)c(Oc3ccc4ccccc4c3)coc2c1)c1cncc(Br)c1	5	30*	-15	.	3
COc1ccccc1NC=C1C(=O)OC(C)(C)OC1=O	-17	-2	8	0	47*
CCC(=O)Nc1ccc(C(C)=NNC(=O)c2ccc(OC)cc2)cc1	.	.	.	2	.
Cc1cccn2c(=O)c3cc(C(=O)NCc4ccco4)c(=N)n(C(C)C)c3nc12	8	+	-16	4	4
Cc1cc(NC(=O)c2ccccc2NS(=O)(=O)c2c(C)c(C)cc(C)c2C)no1	4	18	-14	3	16
CC1COC(=O)C(NC(=O)OCC2c3ccccc3-c3ccccc32)CC=CCC(CC(=O)NCCO)C(=O)N1 (configuration not stated)	.	.	.	14	.
